Screening results: PubChem BioAssay, National Center for Advancing Translational Sciences (NCATS)
nsP2pro primary: blocks chikungunya virus nsP2 protease peptide cleavage; Potency, µM (series often up to 24.9 µM), for inactives: at the top dose activity change, negative = inhibition, usual class: inhibitors; FRET peptide cleavage, nsP2pro, fluorescence 1 h; AID 1964107; 31,000 tested, 1.1% active; Q8JUX6; further: nearly all actives have a fitted effect of over 60% in size
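Purified recombinant nsP2pro (150 nM final) in 10 mM Tris-HCl pH 8.0 with 0.01% Tween 20 was preincubated 15 min at room temperature with compound (7 concentrations, up to 25 uM). FRET peptide 2 substrate (2.5 uM final) was then added; fluorescence was read after 1 h.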
nsP2 cell sec: cell-based CHIKV nsP2 protease inhibition, secondary; shares compounds with nsP2pro primary; 450 tested, 10% active; AID 1964100; cell-based CHIKV nsP2 protease reporter assay; Potency, µM (titrated, usually from 51.1 µM), for inactives: at the highest dose activity change, negative = inhibition, hits mostly inhibitors; further: nearly all actives have a fitted effect of over 70% in size
CHIKV NSP2 FL: inhibits full-length CHIKV NSP2 enzyme; shares compounds with nsP2pro primary; 410 tested, 39% active; Full-length CHIKV NSP2 protease enzymatic counterscreen; Potency, µM (titrated, usually from 50.7 µM), inactives show top-dose activity change, negative = inhibition, hits mostly inhibitors; further: nearly all actives have a fitted effect of over 65% in size
Furin counterscr: inhibits human furin in a CHIKV nsP2 protease selectivity counterscreen. Potency, µM (doses to about 50.6 µM), without a hit: top-dose activity change, negative = inhibition, hits mostly inhibitors. 410 tested, 6% active. AID 1964102. shares compounds with nsP2pro primary. Recombinant human furin enzymatic counterscreen, fluorogenic substrate
Target sequence (P09958 whole entry, looked up): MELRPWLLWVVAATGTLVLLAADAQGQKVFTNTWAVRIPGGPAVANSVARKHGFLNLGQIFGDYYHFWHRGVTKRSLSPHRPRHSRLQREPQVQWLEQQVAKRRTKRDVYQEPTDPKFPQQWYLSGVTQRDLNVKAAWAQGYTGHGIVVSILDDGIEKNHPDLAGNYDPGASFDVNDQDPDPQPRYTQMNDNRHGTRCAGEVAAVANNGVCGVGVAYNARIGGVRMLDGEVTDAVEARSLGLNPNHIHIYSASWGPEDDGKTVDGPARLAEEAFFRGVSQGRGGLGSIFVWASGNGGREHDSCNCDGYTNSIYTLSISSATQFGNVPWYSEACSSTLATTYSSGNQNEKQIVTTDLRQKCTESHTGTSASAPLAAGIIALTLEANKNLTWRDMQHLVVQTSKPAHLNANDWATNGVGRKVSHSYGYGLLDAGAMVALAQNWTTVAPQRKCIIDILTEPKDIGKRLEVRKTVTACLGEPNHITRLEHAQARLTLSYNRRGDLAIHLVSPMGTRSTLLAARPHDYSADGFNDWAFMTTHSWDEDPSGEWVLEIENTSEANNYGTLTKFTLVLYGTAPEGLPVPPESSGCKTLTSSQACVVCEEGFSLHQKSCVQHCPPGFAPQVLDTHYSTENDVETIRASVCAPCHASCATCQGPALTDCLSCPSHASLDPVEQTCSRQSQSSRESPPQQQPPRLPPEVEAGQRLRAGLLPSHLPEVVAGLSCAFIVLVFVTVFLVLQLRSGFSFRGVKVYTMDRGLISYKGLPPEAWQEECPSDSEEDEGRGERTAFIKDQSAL
NS23 peptide cs: selectivity test for CHIKV nsP2 protease inhibitors: endogenous NS2/3 peptide; shares compounds with nsP2pro primary; 410 tested, 34% active; Purified CHIKV nsP2 protease, endogenous NS2/3 peptide cleavage; Potency, µM (top dose mostly 51 µM), for inactives: top-dose activity change, negative = inhibition, actives largely listed as inhibitors; further: nearly all actives have a fitted effect of over 55% in size
Papain cs: selectivity counter-screen for CHIKV nsP2 protease inhibitors: papain | shares compounds with nsP2pro primary | purified papain protease activity, enzymatic inhibition | Potency, µM (highest dose often 51 µM), without a hit: at the highest dose activity change, negative = inhibition, most hits filed as inhibitors | 410 tested, 5% active | AID 1964104
nsP2pro conf qHTS: CHIKV nsP2 protease inhibition, confirmatory qHTS; shares compounds with nsP2pro primary; CHIKV nsP2 protease enzymatic activity, qHTS; Potency, µM (top dose mostly 25.5 µM), for the others: top-dose activity change, negative = inhibition, hits mostly inhibitors; 410 tested, 43% active; AID 1964105; further: nearly all actives have a fitted effect of over 75% in size
HCV NS3 4A cs: selectivity counter-screen for CHIKV nsP2 protease inhibitors: HCV NS3/4A; Potency, µM (highest dose often 50.9 µM), actives largely listed as inhibitors; shares compounds with nsP2pro primary; 410 tested, 20% active; HCV NS3/4A protease biochemical counterscreen; further: nearly all actives have a fitted effect of over 55% in size
* marks the source's active call; other numbers are inactive results; i = inactive; ? = inconclusive; [ ] = another dose, or the depositor's remark. The sample as a whole holds a higher share of hits than the screen did. The call rests on the fitted dose curve. On the % scale 0 is the no-effect control and ±100 the full control effect; potency means the concentration at half of the fitted maximal effect.

SMILES	nsP2pro primary	others
CCOC(=O)c1c(NC(=O)c2nc(S(C)(=O)=O)ncc2Cl)sc(C(C)=O)c1C	?	nsP2 cell sec=3.7µM*;CHIKV NSP2 FL=?;Furin counterscr=-12%;NS23 peptide cs=4.6µM*;Papain cs=-3%;nsP2pro conf qHTS=-96%;HCV NS3 4A cs=?
O=C(O)c1cccc(-c2noc(-c3cccc(C(F)(F)F)c3)n2)c1	i
O=C(NC1CCCCC1)O[C@@H]1CO[C@H]2[C@@H]1OC[C@@H]2n1nnnc1SCc1ccco1	0.45µM*	nsP2 cell sec=3%;CHIKV NSP2 FL=2.9µM*;Furin counterscr=?;NS23 peptide cs=6.5µM*;Papain cs=-8%;nsP2pro conf qHTS=0.9µM*;HCV NS3 4A cs=?
Cc1ccc(CNC(=O)c2ccc(Cn3c(SCc4ccc(F)cc4)nc4cccnc43)cc2)o1	?	nsP2 cell sec=-16%
CO[C@H]1c2cc(C(C)C)c(O)c(O)c2[C@@]23CCCC(C)(C)C2[C@@H]1OC3=O (stereo partly specified)	6.1µM*	nsP2 cell sec=-19%[33.5 µM];CHIKV NSP2 FL=16µM*;Furin counterscr=-10%[33.5 µM];NS23 peptide cs=13µM*;Papain cs=?;nsP2pro conf qHTS=5.5µM*;HCV NS3 4A cs=i
Cc1ccccc1CN1CCOc2cc([S+](=O)([O-])Nc3cccnc3)ccc2C1	i
CCCCC[C@@H](O)CC[C@H]1[C@@H]2Cc3cccc(OCC(=O)O)c3C[C@@H]2C[C@@H]1O	-2%
COC(=O)N[C@H](C(=O)N1CCC[C@H]1C(=O)Nc1ccc([C@@H]2CC[C@@H](c3ccc(NC(=O)[C@@H]4CCCN4C(=O)[C@@H](NC(=O)OC)C(C)C)cc3)N2c2ccc(C(C)(C)C)cc2)cc1)C(C)C	-19%
CCC[C@H](N[C@@H](C)C(=O)N1[C@H](C(=O)O)C[C@@H]2CCCC[C@@H]21)C(=O)O	-13%
COCCN1CCCCCC(O)c2cc(C(=O)NCc3ccc(F)cc3)ccc21 (stereo unspecified)	i
CN(C)Cc1nnc(C2CC(NC(=O)c3cc(-c4ccsc4)n[nH]3)C2)n1C (stereo unspecified)	-1%
C[C@H](CCC(=O)NCC(=O)O)[C@H]1CC[C@H]2[C@@H]3[C@@H](O)C[C@@H]4C[C@H](O)CC[C@]4(C)[C@H]3CC[C@]12C	-19%
CC(=O)NCc1nnc2n1C(C(=O)NC1CCCCCC1)CC2 (stereo unspecified)	-22%[39.2 µM]
Cn1c(CCCC(=O)O)nc2cc(N(CCCl)CCCl)ccc21	9.9µM*	nsP2 cell sec=-9%;CHIKV NSP2 FL=16µM*;Furin counterscr=5%;NS23 peptide cs=?;Papain cs=253%;nsP2pro conf qHTS=8µM*;HCV NS3 4A cs=?
COCc1cccc(C(=O)N2CC[C@@]3(O)CCN(S(C)(=O)=O)C[C@H]3C2)n1	2%
Cc1ccc(-c2cnn(CC(=O)NCCc3ccccc3)c(=O)c2)cc1	5%
Cc1ccc(OCCn2c(CCNC(=O)OC(C)(C)C)nc3ccccc32)cc1	-8%
N#Cc1nc(-c2cccc3ccccc23)oc1NC1CNC1	i
CC(=O)Nc1ccc(S(=O)(=O)Nc2ccc([N+](=O)[O-])cc2)cc1	-6%
Cc1ccc(-c2ccc3ncc4c(c3n2)n(C2CCN(C(=O)[C@H](C)O)CC2)c(=O)n4C)cn1	-4%
Cc1ccnc(N(C)C(=S)N2CCN(c3cccc(C(F)(F)F)c3)CC2)c1	-3%
CN1CCC(N2CC[C@H](c3nc4ccc(C(F)(F)F)cc4[nH]3)C2)CC1	i
CC(C)OC(=O)[C@H](C)N[P@@](=O)(OC[C@H]1O[C@@H](n2ccc(=O)[nH]c2=O)[C@](C)(F)[C@@H]1O)Oc1ccccc1	-7%
CCc1nc2c(c(-c3ccc(O)cc3)n1)CCN(Cc1ccc(F)cc1)CC2	4%
C/C(=C(\CCOC(=O)c1ccccc1)SS/C(CCOC(=O)c1ccccc1)=C(/C)N(C=O)Cc1cnc(C)nc1N)N(C=O)Cc1cnc(C)nc1N	8.8µM*	nsP2 cell sec=-3%;CHIKV NSP2 FL=13µM*;Furin counterscr=-8%;NS23 peptide cs=5.8µM*;Papain cs=-9%;nsP2pro conf qHTS=8µM*;HCV NS3 4A cs=5.8µM*
SMILES	nsP2pro primary	others
CCNC(=O)c1ccc(-c2ccc3ncnc(NCc4nc(C)cs4)c3c2)o1	i
Cc1cc(=O)n(CC(=O)N2CCCC(C)(c3ccccc3)C2)nc1C (stereo unspecified)	2%
Cc1cc(C)nc(NC(=S)N2CCN(c3ncccc3Cl)CC2)c1	-1%
CCNC(=O)N[C@@H]1C=C[C@@H](c2c(C)nn(-c3ccc(C(C)(C)C)cc3)c2C)C1	-6%[39.2 µM]
O=C(CN1CCN(c2ccc(Cl)cc2)CC1)Nc1ccc(F)cc1F	-23%
Cc1cccc(C(=O)Nc2ccc(N3CCC(N4CCCCC4)CC3)c(C(=O)O)c2)c1	5µM*	nsP2 cell sec=11%;CHIKV NSP2 FL=4.6µM*;Furin counterscr=?;NS23 peptide cs=15µM*;Papain cs=-4%;nsP2pro conf qHTS=7.1µM*;HCV NS3 4A cs=2.6µM*
CC1(C)CCCC2(C)c3c4c(c(=O)oc(=O)c3=CCC12)=CCC1C(C)(C)CCCC41C (stereo unspecified)	4%[10 µM]
CC(NC(CCc1ccccc1)C(=O)O)C(=O)N1C(=O)N(C)CC1C(=O)O (stereo unspecified)	?	nsP2 cell sec=3%;CHIKV NSP2 FL=15µM*;Furin counterscr=51%;NS23 peptide cs=-25%;Papain cs=-16%;nsP2pro conf qHTS=?;HCV NS3 4A cs=i
Cc1nc(-c2cccs2)cc([C@H]2CN3CC[C@H]2C[C@@H]3COC(=O)NC2CCCCC2)n1	6%
C[C@](C#N)(COc1cc(C#N)ccc1C(F)(F)F)NC(=O)c1ccc(SC(F)(F)F)cc1	3%
CN1CCN(c2ncnc3sc4c(c23)CCNC4)CC1	i
O=[S+]([O-])(Nc1ccccc1)c1ccc(NCc2cccc(C(F)(F)F)c2Cl)cc1	-6%
COc1cccc(C(=O)N2CCN(c3ccnc4ccnn34)CC2)c1	4%[39.2 µM]
O=C(Nc1ccc(Br)cc1)Nc1nnc(-c2ccncc2)s1	-7%
COc1ccccc1-c1ccc2c(n1)CN(Cc1ccccc1C)C(=O)CO2	4%[39.2 µM]
COc1ncc(Nc2ncc([C@@H](C)N3CCN(S(C)(=O)=O)CC3)cc2-c2nc(C)nc(N)n2)cc1F	?	nsP2 cell sec=113%;CHIKV NSP2 FL=0%;Furin counterscr=-17%;NS23 peptide cs=1%;Papain cs=?;nsP2pro conf qHTS=-5%;HCV NS3 4A cs=i
NC(=O)[C@H](Cc1ccccc1)NC(=O)[C@H](CCCN=C(N)N)NC(=O)C12CC3CC(CC(C3)C1)C2	-9%[5.1 µM]
